In PubChem BioAssay (NCATS):
Results filed as inconclusive are left out. The source made the active and inactive calls. Calls follow the shape of the dose curve; as a rule, active = well fitted curve in the direction sought with a large enough effect; inconclusive = small, poorly fitted or top-dose-only effect, or another doubt; inactive = no such curve, though single readings can be large; an effect the other way counts as inactive or inconclusive.

What was measured:
[1] = tested on: HaCat; experiment: Cytotoxic Profiling of Annotated Libraries Using Quantitative High-Throughput Screening (AID 1296008); details: Five cell lines viability, CellTiter-Glo ATP luminescence, 48-72 h; max response: active compounds read low; also: nearly all actives have a fitted effect of over 60% in size
Method in brief: (§1)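 Cytotoxicity was measured as CellTiter-Glo ATP luminescence, read after 10 min at room temperature. Compound treatment of the cells lasted 48 or 72 hr at 37 degrees Celsius in a qHTS format.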

[2] = tested on: KB-3-1; experiment: as above; details: Five cell lines viability, CellTiter-Glo ATP luminescence, 48-72 h; max response: active compounds read low
Method in brief: as §1

[3] = tested on: NIH3T3; experiment: as above; details: Five cell lines viability, CellTiter-Glo ATP luminescence, 48-72 h; max response: active compounds read low
Method in brief: as §1

[4] = tested on: C33A; experiment: Primary qHTS to identify gynecologic anti-cancer compounds using libraries of approved drugs and bioactive compounds (AID 1345084); details: Gynecologic cancer cell panel viability, ATPlite luminescence, 48 h; series mostly up to 57.5 µM; also: nearly all actives have a fitted effect of over 55% in size
Method in brief: (§2)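 ATP-based viability (ATPlite), 1,000 cells/well, 16 h pre-incubation, 48 h compound at 37 C, 5% CO2, 15 min RT before read.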

[5] = tested on: CAOV3; experiment: as above; details: Gynecologic cancer cell panel viability, ATPlite luminescence, 48 h; series mostly up to 57.5 µM
Method in brief: as §2

[6] = tested on: CASKI; experiment: as above; details: Gynecologic cancer cell panel viability, ATPlite luminescence, 48 h; series mostly up to 57.5 µM
Method in brief: as §2

[7] = tested on: Es-2; experiment: as above; details: Gynecologic cancer cell panel viability, ATPlite luminescence, 48 h; series mostly up to 57.5 µM
Method in brief: as §2

[8] = tested on: HeLa; experiment: as above; details: Gynecologic cancer cell panel viability, ATPlite luminescence, 48 h; series mostly up to 57.5 µM
Method in brief: as §2

[9] = tested on: Hek293T; experiment: as above; details: Gynecologic cancer cell panel viability, ATPlite luminescence, 48 h, control line for the selectivity index; series mostly up to 57.5 µM
Method in brief: as §2

[10] = tested on: JEG-3; experiment: as above; details: Gynecologic cancer cell panel viability, ATPlite luminescence, 48 h; series mostly up to 57.5 µM
Method in brief: as §2

[11] = tested on: OV90; experiment: as above; details: Gynecologic cancer cell panel viability, ATPlite luminescence, 48 h; series mostly up to 57.5 µM
Method in brief: as §2
% is scaled to controls: 0 for no effect and ±100 for the full control effect.

CC(C)c1nnc(-c2ccc(-c3ccccc3)nc2)n1-c1cccc2nonc12
inactive: max response [1] 4.99% | max response [2] 2.23% | max response [3] 4.73% | Potency [4] | Potency [5] | Potency [6] | Potency [7] | Potency [8] | Potency [9] | Potency [10] | Potency [11]

CC(C)=CCC/C(C)=C/Cc1ccc(O)c(C2OC(=O)c3cc(C(=O)O)cc(O)c32)c1O (centres undefined)
inactive: max response [1] -20.9% | max response [2] -2.57% | max response [3] 0.065% | Potency [4] | Potency [5] | Potency [6] | Potency [7] | Potency [8] | Potency [9] | Potency [10] | Potency [11]

C=CCC1=C[C@]2(OC)[C@H](C)[C@@H](c3ccc(O)c(OC)c3)O[C@]2(OC)CC1=O
inactive: max response [1] 3.92% | max response [2] 5.23% | max response [3] 0.772% | Potency [4] | Potency [5] | Potency [6] | Potency [7] | Potency [8] | Potency [9] | Potency [10] | Potency [11]

C=C1CC[C@H]2[C@@](C)(CCC(O)[C@@]2(C)CO)[C@@H]1CCC1=CCOC1=O (some centres undefined)
inactive: max response [1] -3.43% | max response [2] -26.3% | max response [3] -1.37% | Potency [4] | Potency [5] | Potency [6] | Potency [7] | Potency [8] | Potency [9] | Potency [10] | Potency [11]

c1ccc(-c2ncc(CN3CCN(c4ncccn4)CC3)[nH]2)cc1
inactive: max response [1] 0.273% | max response [2] -2.29% | max response [3] -1.52% | Potency [4] | Potency [5] | Potency [6] | Potency [7] | Potency [8] | Potency [9] | Potency [10] | Potency [11]

Cn1ncnc1COc1nn2c(-c3cc(F)ccc3F)nnc2cc1C(C)(C)C
inactive: max response [1] -21.7% | max response [2] 8.68% | max response [3] -2.09% | Potency [4] | Potency [5] | Potency [6] | Potency [7] | Potency [8] | Potency [9] | Potency [10] | Potency [11]

CC1(C)CCC2(C(=O)OC3OC(CO)C(O)C(O)C3O)CCC3(C)C(=CCC4C5(C)CCC(OC6OC(C(=O)O)C(OC7OC(CO)C(O)C(O)C7O)C(OC7OC(CO)C(O)C(O)C7O)C6O)C(C)(C)C5CCC43C)C2C1 (centres undefined)
inactive: max response [1] 0.399% | max response [2] 6.58% | max response [3] -0.359% | activity change, negative = cytotoxicity [4] -2.64% [at 11.6 µM] | activity change, negative = cytotoxicity [5] 3.96% [at 11.6 µM] | activity change, negative = cytotoxicity [6] 5.46% [at 11.6 µM] | activity change, negative = cytotoxicity [7] -0.153% [at 11.6 µM] | activity change, negative = cytotoxicity [8] 10.1% [at 11.6 µM] | activity change, negative = cytotoxicity [9] -1.3% [at 11.6 µM] | activity change, negative = cytotoxicity [10] -1.35% [at 11.6 µM] | activity change, negative = cytotoxicity [11] 3.02% [at 11.6 µM]

C[C@]12C=C[C@@]3(CCC4[C@](C)(CO)CCC[C@@]4(C)C3CC1)C2 (some centres undefined)
inactive: max response [1] -20.7% | max response [2] 4.11% | max response [3] -6.89% | Potency [4] | Potency [5] | Potency [6] | Potency [7] | Potency [8] | Potency [9] | Potency [10] | Potency [11]

COC(=O)C1=CO[C@@H](O[C@@H]2O[C@H](CO)[C@@H](O)[C@H](O)[C@H]2O)[C@H]2[C@@H]1CC(OC)O[C@@H]2C (some centres undefined)
inactive: max response [1] -16.4% | max response [2] 3.52% | max response [3] -1.67% | Potency [4] | Potency [5] | Potency [6] | Potency [7] | Potency [8] | Potency [9] | Potency [10] | Potency [11]

COc1ccc(-c2nc(-c3ccc(-c4cccc(Cl)c4)o3)[nH]c2-c2ccc(OC)cc2)cc1
inactive: max response [1] -26.5% | max response [2] -16.3% | max response [3] -19.3% | Potency [4] | Potency [5] | Potency [6] | Potency [7] | Potency [8] | Potency [9] | Potency [10] | Potency [11]

C[C@@H]1C(=O)O[C@H]2C[C@]34[C@H]5C[C@@H](C(C)(C)C)[C@]36[C@@H](OC(=O)[C@H]6O)O[C@]4(C(=O)O5)[C@]21O
inactive: max response [1] 3.22% | max response [2] -3.28% | max response [3] 3.92% | Potency [4] | Potency [5] | Potency [6] | Potency [7] | Potency [8] | Potency [9] | Potency [10] | Potency [11]

COc1c(C)c(OCC(O)C(C)(C)O)cc2c1COC2=O (centres undefined)
inactive: max response [1] -8.24% | outcome [2] | max response [3] -1.75% | Potency [4] | Potency [5] | Potency [6] | Potency [7] | Potency [8] | Potency [9] | Potency [10] | Potency [11]

C=CC[C@]12C[C@@H](OC)C(=O)C(OC)=C1O[C@@H](c1cc(OC)c3c(c1)OCO3)[C@@H]2C
inactive: max response [1] -13.8% | max response [2] -1.19% | max response [3] -4.29% | Potency [4] | Potency [5] | Potency [6] | Potency [7] | Potency [8] | Potency [9] | Potency [10] | Potency [11]

COc1ccc(-c2ccc(-c3cn(C(=O)N4CCCCC4c4ccccc4)nn3)cc2)cc1 (centres undefined)
inactive: max response [1] -8.43% | max response [2] -8.19% | max response [3] 1.57% | Potency [4] | Potency [5] | Potency [6] | Potency [7] | Potency [8] | Potency [9] | Potency [10] | Potency [11]
